Bioassay records deposited in PubChem BioAssay by National Center for Advancing Translational Sciences (NCATS).
A selection: hits, their analogues and other compounds. The true share with any hit is near 14%.
Pf growth 48h – P. falciparum growth inhibition at 48 hours (one generation); P. falciparum luciferase growth in erythrocytes, 48 h; 310,000 tested, 5.9% active; Potency, µM (top dose mostly 28.7 µM), for the others: at the top dose activity change, negative = inhibition, actives largely listed as inhibitors; also: potency is read from the fitted curve at half-maximal effect
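Read-out is firefly luciferase luminescence from an integrated reporter in P. falciparum, so falling signal marks reduced parasite growth. Infected erythrocytes were at 2% hematocrit and 0.1% parasitemia (final) in Albumax-supplemented RPMI 1640.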
Pf growth 96h – P. falciparum growth inhibition at 96 hour, primary screen for plastid delayed-death inhibitors; P. falciparum luciferase reporter growth, 96 h; Potency, µM (doses to about 28.7 µM), for the others: at the top dose activity change, negative = inhibition, actives largely listed as inhibitors; 320,000 tested, 6.9% active; AID 504834; also: potency is read from the fitted curve at half-maximal effect
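Cell-based qHTS: luciferase-tagged P. falciparum in erythrocytes (2% hematocrit, 0.05% parasitemia final) incubated with compounds for 96 hours, 37 C, 5% CO2; luciferase detection reagent then added and luminescence measured.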
HCMV antiviral – inhibitors of human cytomegalovirus. HFF cells, HCMV-luciferase reporter, 72 h; stronger effect = lower value. activity change, negative = inhibition, % at 57.5 µM. 410,000 tested, 4.5% active; in the data active = activity change below about -60%; inconclusive = no clear call, values can overlap the other calls; inactive = above about -39%
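Inhibition of viral replication was scored as loss of reporter luminescence in HFFs infected with HCMV-luciferase (MOI 1 PFU/cell) for 72 h; compounds tested at 2 doses, normalized to buffer and Salinomycin controls.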
LASV entry inh – Lassa virus entry inhibition; Lassa virus pseudotype entry inhibition, cell reporter; Potency, µM (doses to about 37.9 µM), inactives show at the top dose activity change, negative = inhibition, hits mostly inhibitors; 300,000 tested, 1.2% active; calls by dose curve; tested in HEK293 cells; also: potency is read from the fitted curve at half-maximal effect; nearly all actives have a fitted effect of over 50% in size
HCV inhibitor – HCV inhibition; Huh7.5.1 HCVcc-Cre infection, luciferase reporter, 44 h; Potency, µM (highest dose often 41.8 µM), for the others: top-dose activity change, negative = inhibition, hits mostly inhibitors; 340,000 tested, 3.4% active; AID 651820; also: potency is read from the fitted curve at half-maximal effect
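Whole-lifecycle infectious HCVcc-Cre system; cells 1,000/well, compound then virus (~0.5 moi) added 4 h after plating, 44 h culture. Luciferase read 15 sec following 15 min substrate incubation, room temp.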
Marburg entry inh – Marburg virus entry inhibition; 300,000 tested, 1.8% active; Marburg virus pseudotyped entry inhibition, cell reporter; Potency, µM (doses to about 37.8 µM), for the others: at the highest dose activity change, negative = inhibition, most hits filed as inhibitors; AID 540276; calls by dose curve; tested in HEK293 cells; also: potency is read from the fitted curve at half-maximal effect
The depositor's hits bear a star; [ ] = dose if it differs, or a comment. Unless noted, calls follow the shape of the dose curve; as a rule, active = well fitted inhibition curve with a large enough effect; inconclusive = small, poorly fitted or top-dose-only effect, or another doubt; inactive = no such curve, though single readings can be large or run the other way. % is scaled to controls: 0 for no effect and ±100 for the full control effect.

Results for Fc1ccccc1Cn1c(-c2ccccc2)nc2ccccc21 ?
HCMV antiviral: -61*; LASV entry inh: inconclusive; Marburg entry inh: -19%[46.1 µM]

How did CCC(C)(C)NC(=O)CN(C(=O)c1ccc(N2CCCC2)nc1)c1ccc(F)cc1 do in these assays?
Pf growth 48h: 4.1µM*; Pf growth 96h: inconclusive; HCMV antiviral: 24; HCV inhibitor: 6%

What do the screens show for `CCOC(=O)c1ccc(-n2c(CCC(=O)O)ccc2-c2ccccc2)cc1O`?
HCMV antiviral: 12; LASV entry inh: 3%[46.1 µM]; Marburg entry inh: 9%[46.1 µM]

Results for CCCCCC1CC(CC(=O)Nc2nncs2)C(=O)O1 (stereo not given) ?
Pf growth 48h: -5%; Pf growth 96h: 7.4µM*; HCMV antiviral: 32; LASV entry inh: 5%; HCV inhibitor: 7%; Marburg entry inh: -2%

How did O=C(CN1CCN(S(=O)(=O)/C=C/c2ccccc2)CC1)Nc1ccccc1N1CCOCC1 do in these assays?
Pf growth 48h: inconclusive; Pf growth 96h: 3.7µM*; HCMV antiviral: inconclusive; LASV entry inh: inconclusive; HCV inhibitor: -29%; Marburg entry inh: -24%

How did Cc1ccc(C)c(N2CCN(C3CCCC(C)C3)CC2)c1 (stereo not given) do in these assays?
Pf growth 48h: inconclusive; Pf growth 96h: inconclusive; HCMV antiviral: -35; LASV entry inh: inconclusive; HCV inhibitor: -22%; Marburg entry inh: 5µM*

How did COc1ccccc1CN1C[C@@H]2C[C@@H](c3ccccc3C)N3CCC[C@@]23C1=O do in these assays?
Pf growth 48h: inconclusive; Pf growth 96h: 207%; HCMV antiviral: -7; HCV inhibitor: inconclusive

What do the screens show for `C=CS(=O)(=O)N(Cc1ccc(Cl)c(Cl)c1)C[C@@H](O)CO`?
LASV entry inh: inconclusive; HCV inhibitor: 14µM*

How did c1ccc(CNc2nc(-c3cccnc3)nc3ccccc23)cc1 do in these assays?
Pf growth 48h: 9.3µM*; Pf growth 96h: 8.3µM*; HCMV antiviral: -37; HCV inhibitor: inconclusive

What do the screens show for `NC(=O)c1c(NC(=O)CN2CCN(S(=O)(=O)c3ccccc3)CC2)sc2c1CCC2`?
Pf growth 48h: inconclusive; Pf growth 96h: 6%; HCMV antiviral: -34; LASV entry inh: inconclusive; HCV inhibitor: 10µM*; Marburg entry inh: inconclusive

Results for CN1CCc2c(sc(NC(=O)CSc3ccccc3)c2-c2nc3ccccc3s2)C1 ?
HCMV antiviral: 29; LASV entry inh: 9%[46.1 µM]

Results for Cc1cc(N2CCN(S(=O)(=O)c3ccccc3)CC2)c2ccccc2n1 ?
Pf growth 48h: inconclusive; Pf growth 96h: inconclusive; HCMV antiviral: -88*; LASV entry inh: -6%; HCV inhibitor: inconclusive; Marburg entry inh: inconclusive

How did O=C(c1cccs1)N(Cc1nc2sc3c(c2c(=O)[nH]1)CCCC3)C1CCCC1 do in these assays?
Pf growth 48h: inconclusive; Pf growth 96h: 173%; HCMV antiviral: -71*; LASV entry inh: 3.5µM*; HCV inhibitor: inconclusive; Marburg entry inh: inconclusive

How did COC(=O)C1=C(C)N(Cc2ccccc2)C(=NCc2cccc(Cl)c2)N[C@H]1c1cccc(F)c1 do in these assays?
Pf growth 48h: 8.3µM*; Pf growth 96h: inconclusive; HCV inhibitor: inconclusive

How did COc1ccccc1C1C=C(c2ccc(F)cc2)Nc2nc(-c3ccc(Cl)cc3)nn21 (stereo not given) do in these assays?
HCMV antiviral: -24; LASV entry inh: -15%[46.1 µM]; Marburg entry inh: inconclusive

Results for CC(=O)N1CCN(C(=O)c2cccc(S(=O)(=O)N3c4ccccc4CC3C)c2)CC1 (stereo not given) ?
HCMV antiviral: -19; LASV entry inh: -24%[46.1 µM]; HCV inhibitor: -6%; Marburg entry inh: 1%[46.1 µM]

How did Cc1cc2oc(=O)cc(CSc3nnc(-c4cccs4)o3)c2cc1C(C)C do in these assays?
Pf growth 48h: 8.3µM*; Pf growth 96h: inconclusive; HCMV antiviral: -38; LASV entry inh: inconclusive; HCV inhibitor: 10µM*; Marburg entry inh: inconclusive

Results for CCCc1ccc(-c2cc(C(=O)N/N=C/c3ccc([N+](=O)[O-])o3)c3ccccc3n2)cc1 ?
Pf growth 96h: 1.7µM*; HCMV antiviral: inconclusive; LASV entry inh: 5.6µM*; HCV inhibitor: 10µM*; Marburg entry inh: 7.1µM*

What do the screens show for `CC(C)CNC(=S)Nc1ccc(Oc2ccccc2)cc1`?
Pf growth 48h: 5%; Pf growth 96h: 5.2µM*; HCMV antiviral: -63*; LASV entry inh: -20%; HCV inhibitor: inconclusive; Marburg entry inh: inconclusive

What do the screens show for `COCCNC(=S)N/N=C(\C)c1ccc2cc(OC)ccc2c1`?
Pf growth 48h: inconclusive; Pf growth 96h: inconclusive; HCMV antiviral: -75*; LASV entry inh: 8.2µM*; HCV inhibitor: inconclusive; Marburg entry inh: inconclusive

Results for Cc1ccc(C)c(NC(=O)Cn2c(=O)n(Cc3ccc4c(c3)OCO4)c(=O)c3oc4ccccc4c32)c1 ?
HCMV antiviral: 3; LASV entry inh: 2%[46.1 µM]

What do the screens show for `O=C(CSc1n[nH]c(-c2cccs2)n1)N1CCN(S(=O)(=O)c2ccc3ccccc3c2)CC1`?
Pf growth 96h: 5.9µM*; HCMV antiviral: -37; LASV entry inh: inconclusive; HCV inhibitor: inconclusive; Marburg entry inh: inconclusive

Results for CCC(=O)N1CCc2cc(Br)cc(S(=O)(=O)N3CCCC(C(=O)Nc4cccc(F)c4)C3)c21 (stereo not given) ?
HCMV antiviral: -24; LASV entry inh: -21%[46.1 µM]; Marburg entry inh: -3%[46.1 µM]

How did COc1cccc(-c2nc(NC(C)C)c3ccccc3n2)c1O do in these assays?
Pf growth 48h: inconclusive; Pf growth 96h: inconclusive; HCMV antiviral: -15; LASV entry inh: -10%; HCV inhibitor: inconclusive; Marburg entry inh: -29%

What do the screens show for `CSC[C@H]1CN(CCc2ccccc2)C(=O)[C@@H]1CC(=O)Nc1ccccc1`?
HCMV antiviral: -7

Results for OCCNCc1cc(Br)ccc1OCc1ccc(Cl)cc1 ?
Pf growth 48h: inconclusive; Pf growth 96h: inconclusive; HCMV antiviral: -29; LASV entry inh: -20%; HCV inhibitor: inconclusive; Marburg entry inh: inconclusive

Results for O=[N+]([O-])c1cccc(/C=C/c2ccc3cccc(O)c3n2)c1 ?
Pf growth 48h: 12%[0.00184 µM]; Pf growth 96h: inconclusive; HCMV antiviral: 21; LASV entry inh: -3%[46.1 µM]; HCV inhibitor: -10%; Marburg entry inh: -24%[46.1 µM]

How did COc1ccc(NC(=S)Nc2ccccc2C(F)(F)F)cc1 do in these assays?
Pf growth 48h: 29%; Pf growth 96h: 31%; HCMV antiviral: 3; LASV entry inh: -17%[46.1 µM]; HCV inhibitor: -9%; Marburg entry inh: 1%[46.1 µM]

Results for Cc1ccc(C(=O)Nc2ccc3nc(N4CCCCC4)cc(C)c3c2)cc1F ?
HCMV antiviral: inconclusive; LASV entry inh: 13%[46.1 µM]
